Measurements: PubChem BioAssay AID1117361 (Southern Research Institute, 2015)
Hit rate of the full screen: of about 3,600 compounds, about 900 (25%) were called active. How the calls were made is not given here. Only a sample is shown. Where a call stands in place of a potency, no number is given. Potency and affinity values are given separately.

Target: Protein Tat (Human immunodeficiency virus type 1 group M subtype B (isolate HXB2)) (UniProt P04608)
Experiment: HIV-1 Tat–TAR interaction blockers – biochemical, fluorescence polarization, FAM-labeled TAR RNA, counter-screen for Vif-APOBEC3G degradation inhibitor project, dose response (AID 1117361)
Settings: Tat-TAR RNA binding; series mostly up to 100 µM

Which outcome does the source give for `CCn1c(C(=O)N2CCCC(C(=O)NCCc3ccc(C)cc3)C2)cc2sccc21` (configuration not stated) here?
Its outcome is “inactive”.

For `O=C(NC1CCCC1)c1ccc(CNc2c(N3CCOCC3)c(=O)c2=O)cc1`, which outcome is on record?
The outcome was “inactive”.

`CCCCOCCCNC(=O)c1ccc(OCC)cc1` was tested. Which outcome did it give?
Its outcome is “inactive”.

With `CC1(C)Oc2ccc(C(=O)NC3CCCC3)cc2N(CC(=O)NC2CCCC2)C1=O` as the compound, how does the outcome read?
Its outcome is “inactive”.

For `CCCNC(=O)c1cccc(Cn2nc(C)c(Br)c2C)c1`, which outcome is on record?
Its outcome is “inactive”.

For `CCC(Nc1nc(-c2ccccc2)nc2ccccc12)C(=O)O` (configuration not stated), which outcome is on record?
Its outcome is “inactive”.

How did the outcome turn out when `Clc1ccc(Sc2oc(/C=N/n3cnnc3)cc2Br)cc1` was run?
Its outcome is “inactive”.

For `O=C1C(Cl)=C(Nc2ccc3cn[nH]c3c2)C(=O)c2ccccc21`, which outcome is on record?
The outcome was “inactive”.

Which outcome does the source give for `C/C(=N\NC(=O)C(C)Oc1ccc([N+](=O)[O-])cc1)c1ccccn1` (configuration not stated) here?
Its outcome is “inactive”.

How did the outcome turn out when `COC(=O)C1=C(C)N(C)C(C)=C(C(=O)OC)C1c1ccc(F)c(Br)c1` was run?
The outcome was “inactive”.

`COc1cc(OC)cc(C(=O)NC2CCN(C(=O)N3c4ccccc4Sc4ccccc43)CC2)c1` was tested. Which outcome did it give?
Its outcome is “inactive”.

`Nc1c(-c2ccccc2Cl)cnn1-c1cccc([N+](=O)[O-])c1` was tested. Which outcome did it give?
Its outcome is “inactive”.

`COc1ccc(-c2[nH]c(-c3ccc(C)cc3)nc2SCC(=O)NCc2ccco2)cc1OC` was tested. Which outcome did it give?
Its outcome is “inactive”.

How did the outcome turn out when `COC(=O)Nc1sc2c(c1C(=O)NCc1ccco1)CCCC2` was run?
Its outcome is “inactive”.

Which outcome does the source give for `O=C1CC(SC(=Nc2ccccc2)Nc2ccccc2)C(=O)N1c1ccc(Cl)cc1` (configuration not stated) here?
The outcome was “inactive”.

Which outcome does the source give for `O=C(NCc1ccc(F)cc1)C1CCCN(C(=O)Nc2ccccc2)C1` (configuration not stated) here?
The outcome was “inactive”.

With `CCOC(=O)CC1COc2ccccc2N1C(=O)c1ccc(C)cc1` (configuration not stated) as the compound, how does the outcome read?
Its outcome is “inactive”.

How did the outcome turn out when `CS(=O)(=O)NCc1nnc(SCc2ccccc2C(F)(F)F)o1` was run?
Its outcome is “inactive”.

Which outcome does the source give for `CSc1oc(-c2ccccc2)nc1S(=O)(=O)c1ccc(C)cc1` here?
The outcome was “inactive”.

How did the outcome turn out when `COc1ccc2c(c1)c1ccc3c(c1n2C)C(=O)C=CC3=O` was run?
The outcome was “inactive”.

With `Cc1ccc2c(c1)c1ccc3c(c1n2C)C(=O)C=CC3=O` as the compound, how does the outcome read?
Its outcome is “inactive”.

With `COc1cc2c(cc1NC(=O)COC(=O)Cn1cnc3ccccc31)oc1ccccc12` as the compound, how does the outcome read?
The outcome was “inactive”.

For `CCOC(=O)C(CC(=O)O)=C(c1ccccc1)c1ccccc1`, which outcome is on record?
The outcome was “inactive”.

How did the outcome turn out when `CCOC(=O)CSc1nnc(-c2cccnc2)n1Cc1ccccc1` was run?
The outcome was “inactive”.

For `CCc1cccc(NC(=O)CN(C)S(=O)(=O)c2cccc3nsnc23)c1`, which outcome is on record?
Its outcome is “inactive”.

How did the outcome turn out when `O=C(OCc1c(Cl)cccc1Cl)c1cccnc1Cl` was run?
The outcome was “inactive”.

Which outcome does the source give for `Cc1ccc(-c2csc(NC(=O)C3CC=CCC3C(=O)O)c2C(=O)OC(C)C)cc1` (configuration not stated) here?
The outcome was “inactive”.

For `O=C(C1CCCO1)N1CCC(c2nc3ccccc3[nH]2)CC1` (configuration not stated), which outcome is on record?
The outcome was “inactive”.

For `O=C(C1CCN(S(=O)(=O)N2CCC3(CC2)OCCO3)CC1)N1CCOCC1`, which outcome is on record?
Its outcome is “inactive”.

With `O=C(NCC1CC1)c1ccc2c3n(nc2c1)-c1ccccc1CO3` as the compound, how does the outcome read?
The outcome was “inactive”.

For `O=C(NNC(=O)c1ccccc1O)c1cc2ccccc2o1`, which outcome is on record?
Its outcome is “inactive”.

How did the outcome turn out when `COc1ccc(C(=O)NCc2cn3cccc(C)c3n2)cc1OC` was run?
The outcome was “inactive”.

How did the outcome turn out when `COc1ccc(Cl)c(NCCC(=O)O)c1` was run?
The outcome was “inactive”.

Which outcome does the source give for `O=C(NCc1cccnc1)c1cc(S(=O)(=O)N2CCCCC2)ccc1Cl` here?
The outcome was “inactive”.

Which outcome does the source give for `NS(=O)(=O)c1ccc(NC(=O)COC(=O)c2cc(Cl)ccc2[N+](=O)[O-])cc1` here?
The outcome was “inactive”.

`CC(=O)Nc1ccc(/C=N/Nc2ccc(C(=O)c3c(C)cc4ccccn34)cc2[N+](=O)[O-])cc1` was tested. Which outcome did it give?
Its outcome is “inactive”.

For `Clc1ccc(/C(Cc2nc3ccccc3[nH]2)=N\Nc2ccccc2)cc1`, which outcome is on record?
Its outcome is “inactive”.

Which outcome does the source give for `Cc1c(Cl)cccc1NC(=O)CC(Cc1ccccc1)C(=O)O` (configuration not stated) here?
Its outcome is “inactive”.

`COC(=O)c1cc2c(ccn2-c2ccc(F)cc2)n1CC(C)C` was tested. Which outcome did it give?
The outcome was “inactive”.

How did the outcome turn out when `CC1CCN(c2nc3ccc(C(=O)N4CCN(Cc5ccccc5)CC4)cc3s2)CC1` was run?
The outcome was “inactive”.

Which outcome does the source give for `CCOC(=O)CSc1nnc(CNC(=O)c2cccs2)n1-c1ccccc1` here?
Its outcome is “inactive”.

For `O=C(COC(=O)c1ccc(O)cc1O)NNC(=O)c1cccs1`, which outcome is on record?
The outcome was “inactive”.

For `COc1cccc(OC)c1OCCOCCn1cnc2ccccc2c1=O`, which outcome is on record?
The outcome was “inactive”.

For `COCC(=O)NCc1nc2ccccc2[nH]1`, which outcome is on record?
Its outcome is “inactive [at 50 µM]”.

How did the outcome turn out when `CCn1c(CNc2ccc(Cl)cc2)nnc1SCc1ccccc1` was run?
Its outcome is “inactive”.

Which outcome does the source give for `CCOC(=O)CSc1nnc(CNc2ccc(Cl)cc2)n1-c1ccccc1` here?
Its outcome is “inactive”.

Which outcome does the source give for `Clc1ccc(CNc2ccc(CNc3ncn[nH]3)cc2)c(Cl)c1` here?
Its outcome is “inactive”.

With `COc1cccc(/C=N/NC(N)=S)c1OCc1ccccc1Cl` as the compound, how does the outcome read?
The outcome was “inactive”.

With `CCCNC(=O)COC(=O)c1ccccc1OCc1ccc(Cl)cc1` as the compound, how does the outcome read?
The outcome was “inactive”.

How did the outcome turn out when `CCOc1cc(Cl)c(S(=O)(=O)NCc2ccccn2)cc1Cl` was run?
The outcome was “inactive”.

`CCc1ccc(N2C(=O)Cc3c2nc(N)c(C#N)c3N)cc1` was tested. Which outcome did it give?
Its outcome is “inactive”.

Which outcome does the source give for `CCOC(=O)Cn1nc(-c2ccccc2)c2cnc3ccc(C)cc3c21` here?
The outcome was “inactive”.

`O=C1CC(c2c(F)cccc2Cl)C2=C(COC2=O)N1` (configuration not stated) was tested. Which outcome did it give?
Its outcome is “inactive”.

For `COc1cccc(CC(=O)N2CCCC(CO)(Cc3ccc(F)cc3F)C2)c1` (configuration not stated), which outcome is on record?
Its outcome is “inactive”.

With `Cc1ccc(C(=O)COC(=O)CNC(=O)C(c2ccccc2)c2ccccc2)cc1[N+](=O)[O-]` as the compound, how does the outcome read?
The outcome was “inactive”.

`C=CCn1c(SCC(=O)c2c(N)n(C)c(=O)n(C)c2=O)nnc1-c1ccccc1F` was tested. Which outcome did it give?
The outcome was “inactive”.

For `O=c1c2c(-c3ccco3)csc2nc(SCc2cn3cccnc3n2)n1-c1ccccc1`, which outcome is on record?
Its outcome is “inactive”.
